According to ChEMBL document CHEMBL4513216, “Probing the Open Global Health Chemical Diversity Library for Multistage-Active Starting Points for Next-Generation Antimalarials” (ACS Infect Dis, 2020):
Hit rate of the full screen: of about 68,000 compounds, about 2,700 (4%) showed an effect of 50% or more. What follows is part of a selection rich in strong results, with near analogues and random picks from the rest.

The molecules below were run on Plasmodium berghei (assay: Screen against P. berghei liver stage (PbLuc), transformed with Luciferase, at 2uM). Conditions: tested at 2 uM.
Format: functional, HepG2

Compound | INHIBITION
O=C1Nc2ccccc2CNC12CCN(CC1CCNC1)CC2 (centres undefined) | 21.69%
CN(C)C(=O)N1CCc2onc(C(=O)Nc3cccnc3)c2C1 | 67.19%
CC(C)C1=NOC(c2nc(Cc3ccccc3)no2)C1 (centres undefined) | 50.46%
O=C(c1ccc(=O)[nH]n1)N1CCCC(O)(CN2CCC(F)(F)CC2)CC1 (centres undefined) | 23.7%
CCN(CC)C(CNCc1ccc(C)o1)c1ccco1 (centres undefined) | 15.89%
CCc1cnc(C)nc1NC(C)C(=O)Nc1cc(F)ccc1C (centres undefined) | 20.32%
CCc1nc(CN2CCCN(C(=O)c3ccccc3)CC2)cs1 | -10.44%
CS(=O)(=O)N1CCCC1c1cccc(Nc2nccs2)n1 (centres undefined) | 69.91%
O=C(C1CC(F)(F)C1)N1C[C@@H]2CN(CC3CC3)CCO[C@@H]2C1 | -14.21%
Cc1cnc(C(=O)N2C[C@@H]3CC[C@H]2CN(Cc2cscn2)C3)[nH]1 | -0.62%
COc1cc2c(cc1CN1CCn3c(CO)nnc3C1)CCC2 | 16.14%
CC(C)CNC(=O)C1=NOC2(CCN(Cc3ccc(C(C)C)cc3)C2)C1 (centres undefined) | 32.09%
Cn1cc(C2CCCN2C(=O)COCCOc2ccccc2)cn1 (centres undefined) | -24.75%
CCc1ccc(C(=O)NC2CCN(c3cnn(C)c3)C2=O)o1 (centres undefined) | 26.65%
Cc1csc(C(=O)N2CC(S(=O)(=O)C3CCCCC3)C2)c1 | -15.37%
CCOC(=O)c1coc(N2CCN(Cc3ccc(C)cc3)C(=O)C2)n1 | 33.9%
CC(C)(O)CN1CCN(C(=O)c2cccn2Cc2ccncc2)CC1 | -51.5%
Cn1cc(C(=O)CC2CCCN2C(=O)c2ccncc2F)cn1 (centres undefined) | -5.09%
O[C@@H]1C[C@@H](c2nc(-c3ccccc3)no2)N(C2CCOCC2)C1 | 16.47%
CCc1nnc2n1CCN(C(=O)CN(C)C1CC1)C2 | -3.06%
Cc1cc(C)n(NC(=O)c2ccc(Cl)cc2Cl)c(=O)c1 | -3.05%
Cc1occc1C(=O)N1CCC(C(O)c2ccc(F)cc2)CC1 (centres undefined) | 47.25%
O=C(NCc1nnc2ccccn12)N1CCOC(c2cccs2)C1 (centres undefined) | 50.46%
O[C@@H]1C[C@@H](c2nc(-c3ccc(F)cc3)no2)N(C2CCOCC2)C1 | 51.2%
CC/C=C(/C)C(=O)NS(=O)(=O)c1ccc(C#N)c(C(F)(F)F)c1 | 57%
Cn1cc(CN2CCn3cc(CNC(=O)c4cccn4C)nc3C2)cn1 | 16.22%
Cc1ccc(CN2C[C@H]3C[C@H](C(=O)NCC4CC4)N(C)[C@H]3C2)o1 | -13.53%

Compound | INHIBITION
O=C(c1cc(C2CC2)on1)N1C[C@@H]2COC[C@]2(COc2cccnc2)C1 | 22.68%
CCc1ccc(CN(C)Cc2nc(-c3cnccn3)no2)nc1 | -16.76%
Cc1nc(N2CCN(C(=O)C3CC3)CC2)c2c(n1)c(C)nn2C | 51.57%
COCCN1CCc2cc(C(=O)NCC3CC3)c(NC(C)C)nc2CC1 | 25.35%
COCCN1C(=O)[C@@H]2CC[C@H]1CN(c1nccc(C)n1)C2 | -1.56%
O=C(c1ccc2ccccc2c1)C1CCCN(C(=O)Cn2cncn2)C1 (centres undefined) | 25.9%
Cc1nc(CO[C@@H]2CN(Cc3cccnc3)[C@@H]3COC[C@@H]32)cs1 | 55.66%
C=C/C=c1\c(=C/C)oc2c(NCc3ccccc3)ncnc12 | 24.34%
COc1c(C(=O)NCc2cccnc2)nnn1Cc1ccc(C)cc1 | -19.47%
COc1ccnc(N2CCN(C(=O)Cc3ccc(C)s3)CC2)n1 | -9.9%
COc1ccc(CC(=O)N2CCCC(Cn3cc(CN)nn3)C2)cc1 (centres undefined) | 12.43%
O=C([C@@H]1C[C@@H]2CCN(C3CCOCC3)C[C@H]2O1)N1CCCC1 | -26.64%
COC1CCN(c2ccc(NC(=O)C3CC3)cc2C(F)(F)F)CC1 | -1.71%
COCCN1CCCC(O)(CN2CCN(c3ncccc3C)CC2)C1=O (centres undefined) | 75.47%
O=C(NCCN1CCCC(CO)C1)c1ccc2sccc2c1 (centres undefined) | 13.99%
CC(=O)N(C)C1CCN(C(=O)NCC(C)Cc2cccs2)CC1 (centres undefined) | 60.9%
CCN1CCn2c(C)cnc2C12CCN(C(=O)NCC(C)C)CC2 | -29.74%
CN(C)c1nc2c(c(N(C)C)n1)CCN(C(=O)CN1C[C@H]3CC[C@@H]1C3)C2 | -34.98%
COC(=O)C(C)(C)NC(=O)c1cnc(Cc2ccc(F)cc2)s1 | -32.82%
CCOC(=O)CC(c1ccc(OC)cc1)c1c(O)n[nH]c1C (centres undefined) | -43.9%
CCOc1ccc(C(=O)N(Cc2cnn(C)c2)C(C)C)cc1OCC | 23.42%
O=C(NCc1cccnc1-n1cncn1)c1cc(Cl)ccn1 | 34%
Cc1cncc(C(=O)N2CC[C@@]3(C[C@H](NS(C)(=O)=O)CCO3)C2)c1 | 17.83%
CCCS(=O)(=O)c1ncc(CN2CCC(CO)CC2)n1CC1CCCO1 (centres undefined) | 27.44%
O=C(c1ccncc1)N1C[C@H]2CC[C@@H](C1)N(C(=O)N1CCOCC1)C2 | -58.5%
CCNC(=O)C1CCN(Cc2ccc(C(=O)Nc3cnns3)cc2)C1 (centres undefined) | 29.78%
CN(C)c1nc(N2CCCC2)nc2c1CCN(Cc1nccn1C)CC2 | 55.92%
